Compound activity from PubChem BioAssay.
SW480 rereplic: A quantitative high throughput screen for small molecules that induce DNA re-replication in SW480 colon adenocarcinoma cells; SW480 DNA re-replication, Hoechst DNA content imaging, 48 h; Potency, µM (titrated, usually from 46.1 µM), usual class: activators; AID 624297, 2012; 1.8% of 340,000 active; also: nearly all actives have a fitted effect of over 55% in size
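Quantitative HTS format with DMSO vehicle controls; 48 hr drug incubation at 37 C, then 40 min Hoechst staining and scanning imager measurement at 405 nm excitation.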
MCF10A rerep: A quantitative high throughput screen for small molecules that induce DNA re-replication in MCF 10a normal breast cells | MCF 10A DNA re-replication, Hoechst nuclear intensity, 48 h | Potency, µM (titrated, usually from 46.1 µM), usual class: activators | 2.9% of 350,000 active | AID 624296, 2012; also: nearly all actives have a fitted effect of over 50% in size
KB-V1 cytotox: qHTS assay for MDR1-selective chemotherapeutics: Primary screen using the drug-selected MDR subline cells KB-V1. KB-V1 MDR cells viability, CellTiter-Glo, 72 h. Potency, µM (series often up to 46.1 µM), hits mostly cytotoxic. 3.4% of 400,000 active. AID 1347076, 2019; also: nearly all actives have a fitted effect of over 60% in size
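Cytotoxicity toward P-gp-expressing KB-V1 cells was determined as loss of CellTiter-Glo luminescence after 72 h at 37 degrees C. Compounds were tested in quantitative HTS format across a concentration range, with curves fitted to normalized data.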
PINK1 modulator: A Quantitative High throughput Screen to Identify Chemical Modulators of PINK1 Expression; PINK1 immunofluorescence, high-content cytometry, 24 h; Potency, µM (doses to about 76.6 µM), usual class: activators; 0.2% of 410,000 active; AID 624263, 2012; active = well fitted activation curve with a large enough effect; inconclusive = small, poorly fitted or top-dose-only effect; cell line not stated here; also: nearly all actives have a fitted effect of over 65% in size
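PINK1 protein, normally rapidly degraded, was detected by immunofluorescence after 24 hour compound treatment of a stable cell line. Titration data (5 concentrations) came from laser-scanning cytometry, with CCCP-treated wells as controls.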
KB-3-1 cytotox: qHTS assay for MDR1-selective chemotherapeutics: Primary screen using the parental adenocarcinoma cell KB-3-1; KB-3-1 viability, CellTiter-Glo ATP luminescence, 72 h; Potency, µM (titrated, usually from 46.1 µM), most hits filed as cytotoxic; 1.4% of 400,000 active; also: nearly all actives have a fitted effect of over 60% in size
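KB-3-1 parental drug-naive adenocarcinoma cells in DMEM/10% FBS, incubated 72 h at 37 C with pin-transferred compounds across a concentration series. Viability by CellTiter-Glo luminescence; concentration-response curves fitted after normalization.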
TSG101-PTAP inh: qHTS Assay for Iinhibitors of HIV-1 Budding by Blocking the Interaction of PTAP/TSG101 | Tumor susceptibility gene 101 protein (Homo sapiens), Q99816 | Fluorescence polarization, FITC-PTAP peptide / Tsg101 binding | Potency, µM (doses to about 115 µM), most hits filed as inhibitors | 340,000 tested, under 10 active | AID 493005, 2010; active = well fitted inhibition curve with a large enough effect in the main read-out, with a control signal flat, not every such curve was filed as active; inconclusive = small, poorly fitted or top-dose-only effect, or effect the other way, or a change in a side signal; inactive = no such curve, though single readings can be large or run the other way
Target sequence (Q99816 whole entry, looked up): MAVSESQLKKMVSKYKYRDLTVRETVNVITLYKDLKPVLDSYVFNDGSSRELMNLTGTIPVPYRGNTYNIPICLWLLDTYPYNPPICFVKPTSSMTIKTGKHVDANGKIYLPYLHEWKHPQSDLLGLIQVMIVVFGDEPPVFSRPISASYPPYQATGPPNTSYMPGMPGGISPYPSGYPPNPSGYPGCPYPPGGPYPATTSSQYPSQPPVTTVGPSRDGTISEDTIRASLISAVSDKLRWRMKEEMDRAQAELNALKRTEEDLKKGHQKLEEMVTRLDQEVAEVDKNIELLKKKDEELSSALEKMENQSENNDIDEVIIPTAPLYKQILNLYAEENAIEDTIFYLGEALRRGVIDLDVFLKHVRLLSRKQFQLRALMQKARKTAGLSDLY
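Steps: Tsg101 binding domain dispensed (10 uM final), compounds pinned in DMSO, FITC-labeled PTAP-motif peptide added (50 nM final); after 20 min binding at room temperature, polarization measured.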
Hits are given with their value; . = inactive; ? = inconclusive; / = no result given. Hits are enriched below; roughly 6.8% of the tested compounds scored in any of these assays. Unless noted, calls follow the shape of the dose curve; as a rule, active = well fitted curve in the direction sought with a large enough effect; inconclusive = small, poorly fitted or top-dose-only effect, or another doubt; inactive = no such curve, though single readings can be large; an effect the other way counts as inactive or inconclusive.

SMILES	SW480 rereplic	MCF10A rerep	KB-V1 cytotox	PINK1 modulator	KB-3-1 cytotox	TSG101-PTAP inh
CCn1c(/C=C/c2ccc(O)c(O)c2)nc2ccccc2c1=O	?	?	.	.	.	.
O=C(CN(c1ccc(Br)cc1)S(=O)(=O)c1ccc(Cl)c([N+](=O)[O-])c1)NCCc1ccccc1	.	?	.	.	.	.
Cc1cc(N2CCN(C(=O)c3ccco3)CC2)n2nc(C)c(-c3ccccc3)c2n1	.	.	3.66µM	.	?	.
CN(CC(=O)Nc1ccc(Cl)c(C(F)(F)F)c1)C(=O)CC1Sc2ccccc2NC1=O (stereo not given)	.	?	/	.	/	.
O=C1c2cc(F)ccc2-n2c1nc1ccccc1c2=O	?	?	5.2µM	.	6.5µM	.
CCCc1nc2sc(C(=O)OCC)c(N)c2c2c1COC(C)(C)C2	.	3.3µM	.	.	.	.
COc1ccc(SCCN2CC[C@@H](C(C)(C)C)CCC2=O)cc1	.	9.2µM	?	.	.	.
COC(=O)c1cc(C(=O)c2cc(F)ccc2O)cn2c(=O)c3c(C)c(C)sc3nc12	?	3.7µM	.	.	.	.
O=C(Nc1cccc(C(=O)NC2CC2)c1)c1ccc(Cl)c(S(=O)(=O)N2CCOCC2)c1	.	.	?	.	.	.
Cc1ccc(/C=C(\C#N)c2nn(-c3ccccc3)c(N)c2C#N)cc1	.	?	21µM	.	.	.
COCCNC(=O)c1sc2nc3n(c(=O)c2c1C)CCC3	/	/	.	.	.	/
Clc1ccc2oc(-c3cccnc3NCc3ccccc3)nc2c1	?	16µM	.	.	.	.
CS(=O)(=O)c1ccc2nc(NC(=O)CCS(=O)(=O)c3ccccc3)sc2c1	3.7µM	3.3µM	.	.	.	.
COC(=O)CN(c1cc(Cl)ccc1OC)S(=O)(=O)c1ccc(OC)c(OC)c1	.	.	2.31µM	.	.	.
O=C(c1ccc(Br)cc1)N(Cc1nc2ccccc2c(=O)[nH]1)C1CCCC1	?	.	?	.	16µM	.
COc1ccc(C(=O)Nc2ccccc2-c2nc(-c3ccc(OC)cc3)no2)cc1	/	/	?	.	.	/
O=C(NC1CCCCCCC1)c1ccccc1O	.	.	.	?	.	.
Cc1cccc(-n2cnc(C(=O)NNC(=S)Nc3ccc(Cl)cc3)c2)n1	?	.	.	.	13µM	.
O=C(NCCC(=O)N1CCN(c2cccc(Cl)c2)CC1)c1ccc(Br)cc1	.	?	23µM	.	.	.
O=C(CSc1nc2c(oc3ccccc32)c(=O)n1-c1ccccc1)Nc1ccccc1F	/	/	.	.	.	/
Cc1ccc(C(=O)/C=C\C(=O)c2ccc(C)cc2)cc1	?	?	.	.	.	.
Cc1cc(C)c(NS(=O)(=O)c2cc(-c3onc(C)c3C)ccc2C)c(C)c1	/	/	/	.	/	/
COc1cccc(NC(=O)CC2SC(=Nc3ccccc3)NC2=O)c1 (stereo not given)	.	.	16µM	.	.	.
Cn1c(=O)c(C(=O)Nc2ccccc2S(N)(=O)=O)c(O)c2ccccc21	.	.	?	.	.	.
O=C(/C=C/c1ccccc1)c1ccc2c3c(cccc13)CC2	.	18.4µM	?	.	?	.
SMILES	SW480 rereplic	MCF10A rerep	KB-V1 cytotox	PINK1 modulator	KB-3-1 cytotox	TSG101-PTAP inh
CCN(CC)C(=O)CSc1nc(-c2ccccc2F)nc2c1Cc1c(CO)cnc(C)c1O2	/	/	.	.	.	/
Cc1cc(C)c2c(N)c(C(=O)Nc3nccs3)sc2n1	?	?	.	.	.	.
O=C(c1ccc(CS(=O)c2ccccc2Cl)o1)N1CCN(c2ccccc2)CC1 (stereo not given)	2.59µM	?	?	.	1.03µM	.
Cc1cccc(N2CCN(C(=S)Nc3ccc4nc(N5CCN(C)CC5)cc(C)c4c3)CC2C)c1 (stereo not given)	18.4µM	18.4µM	.	.	?	.
CCc1c(C)[nH]n(-c2nc(-c3ccccc3)cs2)c1=O	.	.	?	.	.	.
COc1ccccc1-n1cnc2c(c1=O)c1nc3ccccc3nc1n2-c1ccc(C)cc1	.	.	?	.	.	.
COc1ccc(-n2nc3ccc(NC(=O)c4c(OC)cccc4OC)cc3n2)cc1	/	/	.	.	.	/
Cc1sc2nc3c(SC(C)C(=O)O)cc(C(=O)c4ccccc4O)cn3c(=O)c2c1C (stereo not given)	.	16µM	.	.	.	.
COc1ccc(Cn2c(C(=O)O)c(CNCCc3cccs3)c3ccc(C)cc32)cc1	/	/	.	.	.	/
CCCCCCCCNC(=O)/C(C#N)=C/c1ccccc1[N+](=O)[O-]	.	?	16µM	.	?	.
CCCn1c(SCC#N)nc2c(c1=O)C1(CCCC1)Cc1ccccc1-2	.	?	.	.	.	.
Cc1ccc2oc(C(=O)N(Cc3ccc(N(C)C)cc3)C3CCS(=O)(=O)C3)c(C)c2c1 (stereo not given)	.	.	/	.	/	.
COc1ccccc1Cn1c(C)c(C(=O)NCc2cccc(C)c2)sc1=O	/	/	?	.	.	/
COc1ccc(-n2c(SCc3ccccc3F)nc3c([nH]c4ccccc43)c2=O)cc1	/	/	?	.	.	/
Cc1cc(C)c2c(n1)nn1c(C)c(CCC(=O)Nc3ccc(C)c(Cl)c3)c(C)nc21	/	/	/	.	/	/
CSc1ccccc1C(=O)NCC1Cc2cc(F)cc(-c3cnccn3)c2O1 (stereo not given)	/	/	/	.	/	/
O=[N+]([O-])c1nn(-c2ccc3c(c2)OCCO3)n(O)c1=NC1CCN(Cc2ccccc2)CC1	7.31µM	.	.	.	.	.
CNc1cccc(S(=O)(=O)N2CCCN(S(=O)(=O)c3ccc4c(c3)OCCO4)CC2)c1	/	/	.	/	.	/
C#C[C@@]1(O)CC[C@@H]2[C@@H]3CCC4=C(CCC(=O)C4)[C@H]3CC[C@]21C	.	.	/	/	/	/
CC(C)Oc1cc(NC(=O)CSCC(=O)Nc2cccc(C(F)(F)F)c2)c(Cl)cc1Cl	?	.	13µM	/	.	.
COCCCNC(=O)CC1C[C@H](C(=O)N2CCCCC2)[C@@]2(CCc3ccccc3)c3[nH]c4ccc(OC)cc4c3CCN2C1=O (stereo not given in full)	18.4µM	.	.	.	.	.
COc1cccc(/C=N/NC(=O)c2cc(-c3ccccn3)nc3ccccc23)c1O	1.64µM	.	?	.	?	.
Cc1ccc(-c2nc(CCNC(=O)C(=O)Nc3ccc(C)c(Cl)c3)cs2)cc1	/	/	/	.	/	/
Fc1ccc(C2NC(=S)NC3=C2N2CCC3CC2)cc1 (stereo not given)	.	13µM	.	/	.	.
CCCn1nnnc1NCc1ccccc1OCc1cccs1	.	.	.	/	.	.
O=C(C[C@H]1C[C@H](C(=O)N2CCOCC2)[C@@]2(CCC3CCCC3)c3[nH]c4cc(-c5ccco5)ccc4c3CCN2C1=O)NCc1cccc(C(F)(F)F)c1	?	.	16.4µM	.	?	.
